Measured values reported in PubChem BioAssay AID2810 (NMMLSC, 2010).
In all, about 1,200 compounds went through this assay and about 65 (5%) were called active. The sample holds actives, similar compounds and a random draw of the others, so the mix is not that of the screen.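 Rule for the calls: active = at either tested dose, response and 90th-percentile vesicle-stain brightness of CD8 cells under set limits and under 9% cells vesicle-bound; inactive = the rest.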

Assay: modulators of CD8 T cell-vesicle binding, confirmation, cherry-picked primary hits, two concentrations (AID 2810);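 note: lower values mean blocking of vesicle binding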;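 for percent response (vesicle binding): ratio of mean FL2 vesicle stain of CD8+ cells to that row's control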
Conditions: 2C CD8+ T cell-vesicle binding, flow cytometry; for double positive events: CD8+/vesicle+ events
[1] = at 15.4 µM, stronger effect = lower value

Row | SMILES | double positive events (at 7.7 µM) [%] | double positive events [1] [%] | percent response (vesicle binding) [1] | percent response (vesicle binding) (response, at 7.7 µM) [%]
1 | Cc1noc(C)c1C(=O)OC(C)C(=O)N1CCc2ccccc21 (stereo not given) | 28.5 | 4.4 | 134% (inactive) | 293
2 | CCOC(=O)c1c(C=O)c2ccccc2n1CC | 17.9 | 3 | 28.6% (active) | 287
3 | O=C(c1ccc(Cl)cc1)N1CCC(C(=O)N2CCN(c3ncccn3)CC2)CC1 | 27.3 | 6.4 | 173% (inactive) | 114
4 | COc1ccc(NC(=O)Cc2ccc(C)c(C)c2)cc1S(=O)(=O)N1CCCCC1 | 37.7 | 10.7 | 257% (inactive) | 649
5 | CCCc1nnc(NC(=O)c2ccc(S(=O)(=O)N(C)c3ccccc3OC)cc2)s1 | 14.9 | 6 | 35.7% (active) | 216
6 | CCCOc1ccc(C2=CC(=O)C[C@H](c3ccc(OC)cc3)C2)cc1 | 11 | 10.3 | 69.4% (inactive) | 126
7 | O=C(NC(=S)Nc1nc(-c2ccccc2)cs1)c1cccs1 | 16.9 | 1.5 | 48.9% (active) | 238
8 | COc1ccc(C(=O)N2CCN(c3ccc(NC(=O)Cc4ccccc4)cc3)CC2)cc1 | 25.4 | 23.5 | 291% (inactive) | 635
9 | CC(=O)c1ccc(OCc2cc(C(=O)N3CCCCC3c3cccnc3)no2)cc1 (stereo not given) | 18.2 | 21.2 | 171% (inactive) | 229
10 | COCCNC(=O)c1c[nH]c2ccc(OC)cc2c1=O | 18.7 | 13.1 | 154% (inactive) | 563
11 | O=C(N/N=C/c1cccc(OCc2ccccc2)c1)c1ccc(Br)cc1 | 9.6 | 0.9 | 36% (active) | 128
12 | C=CCNC(=O)c1c(Cl)nc(C)c([N+](=O)[O-])c1C | 28.7 | 11.5 | 144% (inactive) | 122
13 | CCC1(C)NC(=O)N(CC(=O)N2N=C(c3ccccc3)CC2c2ccc(OC)cc2)C1=O (stereo not given) | 9.6 | 30.9 | 413% (inactive) | 134
14 | Cc1cc(C)nc(SCCn2c(N3CC(C)OC(C)C3)nc3c2c(=O)n(C)c(=O)n3C)n1 (stereo not given) | 12.7 | 28.3 | 226% (inactive) | 172
15 | COc1ccc(C(=O)O)cc1S(=O)(=O)Nc1cccc(C)c1 | 14.1 | 17.7 | 296% (inactive) | 181
16 | COc1cccc(-c2ccc(NC(=O)C3CCCN(Cc4cc(C)[nH]n4)C3)cc2)c1 (stereo not given) | 11.6 | 32.2 | 350% (inactive) | 192
17 | CCCOc1ccc(N2C(=O)CC(N(O)c3ccccc3)C2=O)cc1 (stereo not given) | 17.3 | 14.6 | 158% (inactive) | 254
18 | CCN(Cc1ccccc1)C(=O)c1ccc(C)c(S(=O)(=O)N2CCCCC2)c1 | 11.9 | 30.2 | 197% (inactive) | 111
19 | Cc1cccc(Nc2nc(-c3ccccn3)cs2)n1 | 28.1 | 5.2 | 46.7% (active) | 538
20 | COc1ccc(Cl)cc1NS(=O)(=O)c1cccc(C(=O)NCC(C)(C)N2CCOCC2)c1 | 20.7 | 18.3 | 317% (inactive) | 710
